Test results published in PubChem BioAssay AID588689 (Southern Research Specialized Biocontainment Screening …, 2011).
Hit rate of the full screen: of about 340,000 compounds, about 1,000 (0.29%) were called active. Rule as the data show it: inconclusive = inhibition above about 29% without an active follow-up result; inactive = below that. The list is a sample of the results. Results with a measured potency or affinity are listed apart.

Biological target: Genome polyprotein (Dengue virus type 2 (strain 16681-PDK53)) (UniProt P29991)
Experiment: Dengue-2 NS5 methyltransferase inhibitors, primary screen, biochemical, confirmation dose response (AID 588689)
Conditions: Dengue-2 NS5 methyltransferase capping enzyme assay, at 25 µM, stronger effect = higher value
[1] = measured here: pilot screen replicate inhibition

For `O=C(CSc1nccc(=O)[nH]1)Nc1ccc(S(=O)(=O)N2CCOCC2)cc1`, the inhibition was 0% (inactive).

For `Cc1ccc(CNC(=O)CCn2ccc3cc(S(=O)(=O)N4CCCC4)ccc32)cc1`, the inhibition was -4.92% (inactive).

`Cc1onc(-c2ccccc2)c1C(=O)OCC(=O)Nc1ccccc1` was tested, and the inhibition was 8.65% (inactive).

For `O=C1C=C(Nc2ccccc2)C(=O)c2ccccc21`, the inhibition was -2.9% (inactive).

`O=C(NC1=C(Nc2ccc(Cl)cc2)C(=O)c2ccccc2C1=O)c1ccccc1` was tested, and the inhibition was -1.83% (inactive).

For `CC(=O)Nc1ccc(NC2=CC(=O)c3ccccc3C2=O)cc1`, the inhibition was -5.82% (inactive).

`O=C(Nc1ccccc1Cl)c1ccccc1` was tested, and the inhibition was 1.49% (inactive).

`O=C(Nc1cccc(Cl)c1)C1C2C=CC3(O2)C1C(=O)N(CCCN1CCCCC1)C3C(=O)NC1CCCCC1` (stereo not drawn) was tested, and the inhibition was -16% (inactive).

In the case of `Cc1ccc(OCCCc2c(C)n[nH]c2C)cc1`, the inhibition is reported as -5.36% (inactive).

With `CCCC1CC(CSc2ncn[nH]2)OC1=O` (stereo not drawn) the inhibition was -12.3% (inactive).

In the case of `Cc1ccc(S(=O)(=O)N(CC(=O)N2CCOCC2)c2ccc(Br)cc2)cc1`, the inhibition is reported as -8.01% (inactive).

For `Cc1ccc2ccc(S(=O)(=O)NCc3ccccn3)cc2c1`, the inhibition was -1.67% (inactive).

For `COc1cccc(CNC(=O)c2ccc(CS(=O)Cc3ccc(C)cc3)o2)c1` (stereo not drawn), the inhibition was -4.44% (inactive).

With `O=C(Nc1ccc(S(=O)(=O)NCc2ccco2)cc1)c1cccc(F)c1` the inhibition was -4.85% (inactive).

For `COc1ccc(C2CC(c3ccccc3)=NN2c2ccc(C(N)=O)cc2)cc1` (stereo not drawn), the inhibition was -4.66% (inactive).

In the case of `COc1ccc(C2CC(c3ccccc3)=NN2c2ccc(N)cc2)cc1` (stereo not drawn), the inhibition is reported as -12.8% (inactive).

For `N#C/C(=C\c1cccc(Oc2ccc(C(F)(F)F)cc2[N+](=O)[O-])c1)c1nc2ccccc2[nH]1`, the inhibition was -4.47% (inactive).

In the case of `CCN(CC)C(=O)c1ccc(NS(=O)(=O)c2ccc(/C=C/C(=O)O)cc2)cc1`, the inhibition is reported as 2.19% (inactive).

For `CC1=CC(=O)C=C/C1=C(/c1ccc(O)cc1C)c1ccccc1S(=O)(=O)O`, the inhibition was -1.47% (inactive).

In the case of `CC1=C/C(=C(\c2ccc(O)c(C)c2)c2ccccc2S(=O)(=O)O)C=CC1=O`, the inhibition is reported as 0.65% (inactive) and the inhibition [1] is reported as 3.04%.

`CC1=C/C(=C(/c2ccc(O)c(C)c2)c2ccccc2S(=O)(=O)O)C=CC1=O` was tested, and the inhibition was -1.1% (inactive).

With `Cc1cc(C(=O)CS(=O)(=O)c2ccccc2)cc(C)c1O` the inhibition was -11.8% (inactive).

`O=C(NC(=O)c1ccccc1)OCCN1C(=O)c2ccccc2C1=O` was tested, and the inhibition was -5.92% (inactive).

`Cc1cc(S(=O)(=O)N2CCOCC2)ccc1OCC(=O)Nc1ccccc1C(F)(F)F` was tested, and the inhibition was -3.32% (inactive).

For `OCCNc1nc2ccccc2nc1NCCO`, the inhibition was 15.3% (inactive).

In the case of `OCCNc1c2ccccc2nc2ccccc12`, the inhibition is reported as -2.34% (inactive).

With `CC#CCCc1nc2ccccc2c(=O)n1N` the inhibition was -9.73% (inactive).

`COCCCNC(=O)CCc1nc(-c2ccccc2Cl)no1` was tested, and the inhibition was -2.35% (inactive).

In the case of `O=C(O)COc1ccc(/C=N/NC(=O)c2cn(-c3ccccc3)nc2-c2ccccc2)cc1`, the inhibition is reported as 5.65% (inactive).

For `CC(C)N1C(=O)CCN(C=O)c2ccccc21`, the inhibition was -9.31% (inactive).

`CCOc1ccc(C2C(C(=O)c3ccc(C)o3)=C(O)C(=O)N2c2nc(C)c(C(=O)OC)s2)cc1` (stereo not drawn) was tested, and the inhibition was 10.7% (inactive).

With `CCOC(=O)c1sc(N2C(=O)C(O)=C(C(=O)c3ccco3)C2c2cccc([N+](=O)[O-])c2)nc1C` (stereo not drawn) the inhibition was -0.32% (inactive).

With `CCOC(=O)c1sc(N2C(=O)C(O)=C(C(=O)c3ccco3)C2c2ccco2)nc1C` (stereo not drawn) the inhibition was -2.93% (inactive).

`COC(=O)c1sc(N2C(=O)C(O)=C(C(=O)c3ccc(C)o3)C2c2ccc(F)cc2)nc1C` (stereo not drawn) was tested, and the inhibition was -6.35% (inactive).

`COc1ccc(CC(=O)Nc2sc3c(c2C(N)=O)CCCC3)cc1` was tested, and the inhibition was -5.87% (inactive).

For `CCC(C)(C)NC(=O)Cn1c(-c2ccccc2)cc(C(C)=O)c1C`, the inhibition was 1.78% (inactive).

In the case of `O=C(CCN1N=C(c2ccccc2)CCC1=O)NCC1CCCO1` (stereo not drawn), the inhibition is reported as 6.81% (inactive).

In the case of `Cc1nn(-c2ccc3ccccc3c2)c(=O)c2ccccc12`, the inhibition is reported as -4.49% (inactive).

`CSc1nnc(-c2ccccc2N=Cc2c(C)[nH]n(-c3ccccc3)c2=O)c(=O)[nH]1` was tested, and the inhibition was 11.5% (inactive).

In the case of `Cc1ccc2nc(N3C(=O)C(O)=C(C(=O)c4ccco4)C3c3ccc(O)cc3)sc2c1` (stereo not drawn), the inhibition is reported as 3.66% (inactive).

In the case of `Cc1ccc2nc(N3C(=O)C(O)=C(C(=O)c4ccco4)C3c3ccc(C)o3)sc2c1` (stereo not drawn), the inhibition is reported as -8.15% (inactive).

In the case of `Cc1ccc2nc(N3C(=O)C(O)=C(C(=O)c4ccc(C)o4)C3c3cccc(O)c3)sc2c1` (stereo not drawn), the inhibition is reported as 0.73% (inactive).

`Cc1cc(C)c2nc(N3C(=O)C(O)=C(C(=O)c4ccco4)C3c3ccco3)sc2c1` (stereo not drawn) was tested, and the inhibition was 1.47% (inactive).

In the case of `Cc1nn(CCCC(=O)NCc2ccccc2)c(C)c1[N+](=O)[O-]`, the inhibition is reported as -1.91% (inactive).

In the case of `CCCn1c(N)c(N(CCOC)C(=O)c2ccc([N+](=O)[O-])c(C)c2)c(=O)[nH]c1=O`, the inhibition is reported as -3.56% (inactive).

In the case of `COc1ccc(S(=O)(=O)N2CCN(C(=O)Cc3cccs3)CC2)cc1`, the inhibition is reported as -2.65% (inactive).

`CC(C)c1nc2ccc(NC(=O)C3CCCCC3)cc2[nH]1` was tested, and the inhibition was 4.05% (inactive).

For `O=C(C1=C(O)C(=O)N(CCN2CCOCC2)C1c1ccco1)c1cc2ccccc2o1` (stereo not drawn), the inhibition was -8.02% (inactive).

With `CC(/C=N/n1c(-c2ccco2)n[nH]c1=S)=C\c1ccccc1` the inhibition was 1.83% (inactive).

With `CC(=C/c1ccccc1)/C=N/n1c(-c2ccco2)n[nH]c1=S` the inhibition was -1.88% (inactive) and the inhibition [1] was 2.73%.

For `O=C(Nc1ccccc1C(=O)O)c1ccc2c(c1)C(=O)N(c1cccc([N+](=O)[O-])c1)C2=O`, the inhibition was 17.6% (inactive).

In the case of `Cc1ccc(C(=O)O)cc1NC(=O)c1ccc2c(c1)C(=O)N(c1ccc([N+](=O)[O-])cc1)C2=O`, the inhibition is reported as -4.57% (inactive).

With `Cc1cc(C(=O)CSc2nnc(N)s2)c(C)n1Cc1ccco1` the inhibition was -12.5% (inactive).

`CCOc1ccc(N2C(=O)CC(N3CCOCC3)C2=O)cc1` (stereo not drawn) was tested, and the inhibition was -2.04% (inactive).

For `CCOc1ccc(N2C(=O)c3ccccc3C2=O)cc1`, the inhibition was 1.62% (inactive).

In the case of `COc1ccccc1N1C(=O)C(Cl)=C(N2CCCC2)C1=O`, the inhibition is reported as -1.98% (inactive) and the inhibition [1] is reported as 0.315%.

For `COc1ccc(N2C(=O)C(Cl)=C(N3CCCC3)C2=O)cc1`, the inhibition was -10.6% (inactive).

With `COc1ccc(OC)c(N2C(=O)C(Cl)=C(N3CCCCC3)C2=O)c1` the inhibition was 0.68% (inactive).

With `CCc1ccc(N2CCN(C(=O)N3CCOCC3)CC2)cc1` the inhibition was -8.84% (inactive).

In the case of `CCc1ccc(N2C(=O)C(Cl)=C(N3CCCCCC3)C2=O)cc1`, the inhibition is reported as -5.23% (inactive).

In the case of `COc1ccc(N2C(=O)C(Cl)=C(N3CCN(Cc4ccccc4)CC3)C2=O)cc1`, the inhibition is reported as -1.61% (inactive).

In the case of `COc1cccc(-c2nc3ccc(C(=O)N4CCCC(O)C4)cc3o2)c1` (stereo not drawn), the inhibition is reported as -1.93% (inactive).

In the case of `CSc1ccc(CN(C)C(=O)c2ccc(S(=O)(=O)Nc3c(C)n(C)n(-c4ccccc4)c3=O)cc2)cc1`, the inhibition is reported as -9.48% (inactive).

In the case of `CCOC(=O)CSc1nnnn1-c1cc(OC)ccc1OC`, the inhibition is reported as -2.05% (inactive).

In the case of `C=CC[C@H](CC(=O)NCCO)C(=O)NCCOC(=O)[C@@H](CC=C)Cc1ccc(F)cc1`, the inhibition is reported as -5.62% (inactive).

In the case of `CCCNC(=O)N1C2=NC(C(=O)OC)=C(C(=O)OC)[C@@H]3N(Cc4ccccc4)c4ccccc4[C@]23C[C@H]1CO`, the inhibition is reported as -2.73% (inactive).

`CCCC1Nc2ccc(C(=O)O)cc2C2C=CCC12` (stereo not drawn) was tested, and the inhibition was 11.1% (inactive).

With `CC(C)CNC(=O)C1Nc2ccc(C(F)(F)F)cc2C2C=CCC12` (stereo not drawn) the inhibition was 2.4% (inactive).

With `CCOC(=O)c1ccc2c(c1)C1C=CCC1C(C(=O)OCC)N2` (stereo not drawn) the inhibition was 10.8% (inactive).

`CC(=O)c1ccc2c(c1)C1C=CCC1C(c1ccncc1)N2` (stereo not drawn) was tested, and the inhibition was 50.2% (inactive).

With `O=C(O)C1Nc2ccc(Br)cc2C2C=CCC12` (stereo not drawn) the inhibition was 55.7% (inactive).

`CCOC(=O)C1Nc2ccc(C)cc2C2C=CCC12` (stereo not drawn) was tested, and the inhibition was 8.8% (inactive).

With `CCOC(=O)C1Nc2ccc(Br)cc2C2C=CCC12` (stereo not drawn) the inhibition was 5.02% (inactive).

With `O=C(O)c1ccc2c(c1)C1C=CCC1C(c1ccncc1)N2` (stereo not drawn) the inhibition was -11.1% (inactive).

For `CCN(CC)S(=O)(=O)c1ccc(N2CCOCC2)c(NC(=O)c2cc3ccccc3oc2=O)c1`, the inhibition was -2.2% (inactive).

For `COC(CNC(=O)c1cnn2c(C)c(Cc3ccccc3)c(C)nc12)OC`, the inhibition was -1.46% (inactive).

For `Cc1cc(NC(=O)CSc2nc3cc(Cl)ccc3o2)no1`, the inhibition was 1.78% (inactive).

In the case of `COc1ccc(NC(=S)NN2C(C)CCCC2C)cc1` (stereo not drawn), the inhibition is reported as -6.57% (inactive).

In the case of `Cc1ccc(S(=O)(=O)N(C)CC(=O)N2CCCc3ccccc32)cc1`, the inhibition is reported as 3.9% (inactive).

`COc1ccc(OC)c(S(=O)(=O)ON2C(=O)c3ccccc3C2=O)c1` was tested, and the inhibition was 12.6% (inactive).

In the case of `Cc1cc(C)c(C)c(S(=O)(=O)ON2C(=O)c3ccccc3C2=O)c1C`, the inhibition is reported as -4.83% (inactive).

In the case of `Cc1ccc(S(=O)(=O)N2CCN(C(=O)CN3C(=O)c4ccccc4C3=O)CC2)c(C)c1`, the inhibition is reported as -3.1% (inactive).

`Cc1ccc(S(=O)(=O)ON2C(=O)c3cccc4cccc(c34)C2=O)cc1` was tested, and the inhibition was 14.2% (inactive).

`COC(=O)c1ccnc(SCC(=O)c2ccccc2)c1` was tested, and the inhibition was -7.25% (inactive).

`Cc1cc(C)c(N2C(=O)C3C4CC(=O)C(c5ccccc54)C3C2=O)c(C)c1` (stereo not drawn) was tested, and the inhibition was -3.14% (inactive).

In the case of `On1c(-c2ccccc2)nc2ccccc21`, the inhibition is reported as -0.77% (inactive).

For `c1ccc(-c2nc3ccccc3c3nc4ccccc4n23)cc1`, the inhibition was 0.36% (inactive).

`O=C(NCCN1CCOCC1)C1CC(=O)N(c2ccc(Cl)cc2)C1` (stereo not drawn) was tested, and the inhibition was -16.7% (inactive).

For `S=C(NCc1ccco1)Nc1ccc(Br)cn1`, the inhibition was -6.51% (inactive).

In the case of `Cc1ccccc1S(=O)(=O)N(CC(O)CN1CCCCC1)c1ccccc1` (stereo not drawn), the inhibition is reported as -8.27% (inactive).
